Measured values taken from PubChem BioAssay AID1159580 (chemical genetic matrix, 2015).
The whole screen tested about 5,500 compounds, of which about 2,000 (36%) were called active. Not shown: some 18% with an inconclusive outcome. Cut-off read from the data, not from the text of the source: active = normalized growth mostly below about 0.91 (no sharp cut-off); inconclusive = no clear call, values can overlap the other calls; inactive = mostly above about 0.92. The list shows a part of the results.

Assay: chemical genetic growth profiling, strain panel (AID 1159580);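 note: tested at 20 µM; growth read once vehicle control cultures reached saturation at 30 °C; 1 = growth at the plate median or of vehicle wells; lower values mean less growth of the strain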
Conditions: S. cerevisiae deletion strains, growth OD
[1] = locus YDL101C, strain DUN1, active compounds read low
[2] = locus YHR030C, strain SLT2, active compounds read low

Measured: normalized growth

OC(CN1CCN(c2nc3ccc(Cl)cc3s2)CC1)Cn1ccc2ccccc21 (stereo not given)
inactive: locus YAR019C, strain CDC15, active compounds read low 1 | locus YBL105C, strain PKC1, active compounds read low 0.99 | locus YBR135W, strain CKS1, active compounds read low 0.991 | locus YBR136W, strain MEC1, active compounds read low 0.996 | locus YBR160W, strain CDC28, active compounds read low 0.985 | locus YDL017W, strain CDC7, active compounds read low 0.996 | locus YDL028C, strain MPS1, active compounds read low 0.99 | [1] 0.989 | locus YDL108W, strain KIN28, active compounds read low 0.986 | locus YDL132W, strain cdc53, active compounds read low 1 | locus YDL214C, strain PRR2, active compounds read low 0.92 | locus YDR052C, strain DBF4, active compounds read low 1 | locus YDR054C, strain cdc34, active compounds read low 0.996 | locus YDR226W, strain ADK1, active compounds read low 0.99 | locus YDR477W, strain SNF1, active compounds read low 0.935 | locus YER123W, strain YCK3, active compounds read low 0.903 | locus YER133W, strain GLC7, active compounds read low 0.93 | locus YFL009W, strain cdc4, active compounds read low 0.993 | locus YFL029C, strain CAK1, active compounds read low 0.989 | locus YFR003C, strain YPI1, active compounds read low 0.992 | locus YFR019W, strain FAB1, active compounds read low 0.935 | locus YFR028C, strain CDC14, active compounds read low 0.995 | locus YGR040W, strain KSS1, active compounds read low 0.934 | locus YGR052W, strain FMP48, active compounds read low 1.02 | locus YGR092W, strain DBF2, active compounds read low 0.96 | [2] 0.864 | locus YHR079C, strain IRE1, active compounds read low 0.955 | locus YHR082C, strain KSP1, active compounds read low 1.05 | locus YHR205W, strain SCH9, active compounds read low 0.97 | locus YIL147C, strain SLN1, active compounds read low 0.999 | locus YJL095W, strain BCK1, active compounds read low 0.954 | locus YJL128C, strain PBS2, active compounds read low 0.942 | locus YJL157C, strain FAR1, active compounds read low 0.924 | locus YJR016C, strain ILV3, active compounds read low 0.991 | locus YJR066W, strain TOR1 (second series), active compounds read low 0.875 | locus YJR066W, strain TOR1, active compounds read low 0.991 | locus YKL048C, strain ELM1, active compounds read low 0.981 | locus YKL067W, strain YNK1, active compounds read low 0.924 | locus YKL101W, strain HSL1, active compounds read low 0.942 | locus YKL193C, strain SDS22, active compounds read low 0.994 | locus YKL203C, strain TOR2, active compounds read low 0.981 | locus YLR113W, strain HOG1, active compounds read low 0.864 | locus YLR133W, strain CKI1, active compounds read low 0.942 | locus YLR403W, strain SFP1, active compounds read low 0.926 | locus YML070W, strain DAK1, active compounds read low 0.927 | locus YMR001C, strain CDC5, active compounds read low 0.988 | locus YMR205C, strain PFK2 (second series), active compounds read low 0.948 | locus YMR277W, strain FCP1, active compounds read low 1 | locus YNL006W, strain LST8, active compounds read low 0.985 | locus YNL020C, strain ARK1, active compounds read low 0.942 | locus YNL161W, strain CBK1, active compounds read low 0.982 | locus YNL183C, strain NPR1, active compounds read low 1 | locus YNL207W, strain RIO2, active compounds read low 1 | locus YNL222W, strain SSU72, active compounds read low 0.999 | locus YNL307C, strain MCK1 (second series), active compounds read low 0.935 | locus YOL078W, strain AVO1, active compounds read low 0.976 | locus YOL136C, strain PFK27, active compounds read low 0.912 | locus YOR061W, strain CKA2, active compounds read low 0.952 | locus YOR119C, strain RIO1, active compounds read low 1.01 | locus YOR231W, strain MKK1, active compounds read low 0.947 | locus YOR329C, strain SCD5, active compounds read low 0.986 | locus YPL031C, strain PHO85, active compounds read low 0.938 | locus YPL153C, strain RAD53, active compounds read low 0.959 | locus YPL204W, strain HRR25, active compounds read low 0.895 | locus YPL209C, strain IPL1, active compounds read low 0.989 | locus YPL256C, strain CLN2, active compounds read low 0.938 | locus YPR025C, strain CCL1, active compounds read low 0.99 | locus YPR106W, strain ISR1, active compounds read low 0.991 | locus YPR111W, strain DBF20, active compounds read low 0.967 | strain NNK1, active compounds read low 0.974 | strain TSCII, active compounds read low 0.995

OC(CN1CCN(c2nc3ccc(Cl)cc3s2)CC1)CN1CCCN(c2ncc(C(F)(F)F)cc2Cl)CC1 (stereo not given)
active: locus YDL134C, strain PPH21, active compounds read low 0.0459 | locus YEL061C, strain CIN8, active compounds read low 0.0536 | [2] 0.068 | locus YKL190W, strain CNB1, active compounds read low 0.0453 | locus YLR039C, strain RIC1, active compounds read low 0.0605 | locus YLR085C, strain ARP6, active compounds read low 0.0639 | locus YLR262C, strain YPT6, active compounds read low 0.0604 | locus YML094W, strain GIM5, active compounds read low 0.0664 | locus YNL298W, strain CLA4 (second series), active compounds read low 0.0802 | locus YNR030W, strain Alg12, active compounds read low 0.0638 | locus YOL006C, strain TOP1, active compounds read low 0.0656 | locus YPL241C, strain CIN2, active compounds read low 0.0618 | locus YPR135W, strain CTF4, active compounds read low 0.16
inactive: locus YAL013W, strain DEP1, active compounds read low 1 | locus YBR229C, strain ROT2, active compounds read low 0.943 | locus YCL061C, strain MRC1, active compounds read low 0.997 | [1] 1.03 | locus YDR150W, strain NUM1, active compounds read low 0.942 | locus YGR078C, strain PAC10, active compounds read low 1.02 | locus YHR087W, strain rtc3, active compounds read low 0.952 | locus YJL187C, strain SWE1, active compounds read low 0.995 | locus YJR043C, strain POL32, active compounds read low 1.02 | locus YJR075W, strain HOC1, active compounds read low 1.01 | locus YLR058C, strain SHM2 (second series), active compounds read low 0.999 | locus YMR219W, strain ESC1, active compounds read low 1.01 | locus YMR263W, strain SAP30, active compounds read low 1.02 | locus YNL153C, strain GIM3, active compounds read low 1 | locus YNL322C, strain KRE1, active compounds read low 1.03 | locus YPL055C, strain LGE1, active compounds read low 0.985
